Measured values reported in the supplement of paper PMC11732987, “Enantioselective OTUD7B fragment discovery through chemoproteomics screening and high-throughput optimisation” (Communications Chemistry, 2025).

Assays:
Test in all cases: log2 ratio of Biotin-Ahx-Ub-VS probe labelling (fragment/DMSO); higher = less target engagement (more negative = stronger competition), active = hit call of the paper (q ≤ 0.05, log2 ratio ≤ -1)
Settings in all cases: compound concentration: 200 uM; treatment time: 3 h
OTUD6B = molecular target: T1, OTUD6B (UniProt Q8N6M0)
T1 sequence (whole entry): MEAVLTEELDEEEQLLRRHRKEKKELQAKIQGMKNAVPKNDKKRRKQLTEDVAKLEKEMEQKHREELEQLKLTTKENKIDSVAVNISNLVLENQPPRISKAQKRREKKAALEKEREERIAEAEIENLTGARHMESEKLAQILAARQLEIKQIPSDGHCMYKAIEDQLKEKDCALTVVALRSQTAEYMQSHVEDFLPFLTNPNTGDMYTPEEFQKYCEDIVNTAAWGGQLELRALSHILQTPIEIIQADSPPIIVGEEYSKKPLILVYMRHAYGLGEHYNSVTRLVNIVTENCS
Outline: (§1)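 HEK293T lysate in Tris/CHAPS/IGEPAL buffer with protease inhibitors (495 µg per sample) was given fragment at 200 µM or vehicle for 3 h, in triplicate. It then received Biotin-Ahx-Ub-VS at 0.5 µM final for 1 h. Labelled DUBs were NeutrAvidin-enriched, digested with LysC and trypsin, and run by diaPASEF LC-MS/MS. Values are average log2 fragment/vehicle ratios by unpaired t-test on global-median-normalised Spectronaut quantities of proteins with ≥2 unique peptides.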

OTUD7B = molecular target: T2, OTUD7B (UniProt Q6GQQ9)
T2 sequence (whole entry): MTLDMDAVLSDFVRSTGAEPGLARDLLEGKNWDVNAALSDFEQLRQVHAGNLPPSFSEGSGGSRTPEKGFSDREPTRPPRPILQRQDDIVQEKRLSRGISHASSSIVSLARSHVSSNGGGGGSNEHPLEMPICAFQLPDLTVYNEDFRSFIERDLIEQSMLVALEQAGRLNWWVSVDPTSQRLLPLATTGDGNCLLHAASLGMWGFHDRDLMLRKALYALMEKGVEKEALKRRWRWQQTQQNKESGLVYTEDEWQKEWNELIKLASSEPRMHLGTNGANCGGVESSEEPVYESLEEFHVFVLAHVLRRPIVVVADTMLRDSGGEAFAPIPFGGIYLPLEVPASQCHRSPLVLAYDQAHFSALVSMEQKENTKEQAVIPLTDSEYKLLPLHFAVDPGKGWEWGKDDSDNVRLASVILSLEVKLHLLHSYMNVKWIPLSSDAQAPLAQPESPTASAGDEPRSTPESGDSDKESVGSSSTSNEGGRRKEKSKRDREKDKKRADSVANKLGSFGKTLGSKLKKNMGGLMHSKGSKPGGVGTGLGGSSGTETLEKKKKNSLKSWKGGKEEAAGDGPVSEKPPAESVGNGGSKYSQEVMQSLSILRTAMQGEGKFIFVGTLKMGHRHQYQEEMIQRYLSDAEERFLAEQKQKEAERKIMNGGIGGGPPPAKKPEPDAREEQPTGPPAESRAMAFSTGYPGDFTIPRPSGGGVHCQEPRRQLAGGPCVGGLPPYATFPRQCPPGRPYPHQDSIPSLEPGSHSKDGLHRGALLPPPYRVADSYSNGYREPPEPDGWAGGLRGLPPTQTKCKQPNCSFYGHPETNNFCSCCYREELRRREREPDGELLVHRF
Outline: as §1

PRPF8 = PRPF8 (UniProt Q6P2Q9)
Outline: as §1

PSMD7 = molecular target: T3, PSMD7 (UniProt P51665)
T3 sequence (whole entry): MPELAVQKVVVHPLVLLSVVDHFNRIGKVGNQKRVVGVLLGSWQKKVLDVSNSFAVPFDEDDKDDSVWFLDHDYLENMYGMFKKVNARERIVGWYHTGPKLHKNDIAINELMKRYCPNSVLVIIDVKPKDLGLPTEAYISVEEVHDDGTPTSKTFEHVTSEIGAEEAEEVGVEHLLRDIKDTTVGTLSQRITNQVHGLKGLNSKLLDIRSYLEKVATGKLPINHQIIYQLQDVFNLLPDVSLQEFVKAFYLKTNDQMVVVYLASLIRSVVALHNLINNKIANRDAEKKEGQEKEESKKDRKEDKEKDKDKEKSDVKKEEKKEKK
Outline: as §1

UCHL1 = UCHL1 (UniProt P09936)
Sequence of UCHL1 (P09936 whole entry, looked up): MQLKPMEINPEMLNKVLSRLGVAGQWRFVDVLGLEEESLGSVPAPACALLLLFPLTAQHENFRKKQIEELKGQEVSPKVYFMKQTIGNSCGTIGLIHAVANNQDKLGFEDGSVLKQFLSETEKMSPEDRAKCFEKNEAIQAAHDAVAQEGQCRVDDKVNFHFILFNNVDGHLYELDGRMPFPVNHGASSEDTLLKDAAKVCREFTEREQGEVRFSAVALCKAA
Outline: as §1

UCHL3 = molecular target: T4, UCHL3 (UniProt P15374)
T4 sequence (whole entry): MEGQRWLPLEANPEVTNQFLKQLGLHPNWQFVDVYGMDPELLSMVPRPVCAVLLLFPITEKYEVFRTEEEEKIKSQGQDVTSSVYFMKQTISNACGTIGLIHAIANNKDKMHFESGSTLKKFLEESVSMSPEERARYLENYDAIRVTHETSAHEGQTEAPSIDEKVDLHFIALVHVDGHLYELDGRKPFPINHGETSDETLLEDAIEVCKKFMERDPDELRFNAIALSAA
Outline: as §1

UCHL5 = molecular target: T5, UCHL5 (UniProt Q9Y5K5)
T5 sequence (whole entry): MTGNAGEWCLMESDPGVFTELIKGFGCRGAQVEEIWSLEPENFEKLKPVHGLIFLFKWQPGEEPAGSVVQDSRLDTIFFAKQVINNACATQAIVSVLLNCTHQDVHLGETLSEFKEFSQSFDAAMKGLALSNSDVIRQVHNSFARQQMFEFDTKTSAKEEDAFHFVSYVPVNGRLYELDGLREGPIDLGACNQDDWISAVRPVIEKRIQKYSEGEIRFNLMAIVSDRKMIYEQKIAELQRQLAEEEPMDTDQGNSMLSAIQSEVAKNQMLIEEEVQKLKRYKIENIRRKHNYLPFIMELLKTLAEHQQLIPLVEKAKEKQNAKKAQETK
Outline: as §1

USP10 = USP10 (UniProt Q14694)
Sequence of USP10 (Q14694 whole entry): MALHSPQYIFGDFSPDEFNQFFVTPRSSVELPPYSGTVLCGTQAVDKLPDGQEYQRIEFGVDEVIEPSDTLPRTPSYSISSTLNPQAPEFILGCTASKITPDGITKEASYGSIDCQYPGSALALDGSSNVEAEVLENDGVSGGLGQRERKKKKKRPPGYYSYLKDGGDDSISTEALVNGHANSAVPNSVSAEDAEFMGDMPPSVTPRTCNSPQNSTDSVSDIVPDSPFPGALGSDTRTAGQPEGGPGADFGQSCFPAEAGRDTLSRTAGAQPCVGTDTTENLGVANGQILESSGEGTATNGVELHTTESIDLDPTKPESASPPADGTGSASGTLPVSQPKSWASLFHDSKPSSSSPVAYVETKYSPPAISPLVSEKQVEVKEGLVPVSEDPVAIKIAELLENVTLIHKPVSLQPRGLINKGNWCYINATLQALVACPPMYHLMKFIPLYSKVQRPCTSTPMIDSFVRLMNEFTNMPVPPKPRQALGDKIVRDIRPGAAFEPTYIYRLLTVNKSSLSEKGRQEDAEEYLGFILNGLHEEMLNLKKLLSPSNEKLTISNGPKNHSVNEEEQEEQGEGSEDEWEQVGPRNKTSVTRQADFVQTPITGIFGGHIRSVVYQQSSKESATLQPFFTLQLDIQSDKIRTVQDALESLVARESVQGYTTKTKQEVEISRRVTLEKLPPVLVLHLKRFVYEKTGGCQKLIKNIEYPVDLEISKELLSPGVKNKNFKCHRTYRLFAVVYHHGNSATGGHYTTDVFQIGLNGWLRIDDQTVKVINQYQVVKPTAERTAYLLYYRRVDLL
Outline: as §1

USP15 = molecular target: T6, USP15 (UniProt Q9Y4E8)
T6 sequence (whole entry): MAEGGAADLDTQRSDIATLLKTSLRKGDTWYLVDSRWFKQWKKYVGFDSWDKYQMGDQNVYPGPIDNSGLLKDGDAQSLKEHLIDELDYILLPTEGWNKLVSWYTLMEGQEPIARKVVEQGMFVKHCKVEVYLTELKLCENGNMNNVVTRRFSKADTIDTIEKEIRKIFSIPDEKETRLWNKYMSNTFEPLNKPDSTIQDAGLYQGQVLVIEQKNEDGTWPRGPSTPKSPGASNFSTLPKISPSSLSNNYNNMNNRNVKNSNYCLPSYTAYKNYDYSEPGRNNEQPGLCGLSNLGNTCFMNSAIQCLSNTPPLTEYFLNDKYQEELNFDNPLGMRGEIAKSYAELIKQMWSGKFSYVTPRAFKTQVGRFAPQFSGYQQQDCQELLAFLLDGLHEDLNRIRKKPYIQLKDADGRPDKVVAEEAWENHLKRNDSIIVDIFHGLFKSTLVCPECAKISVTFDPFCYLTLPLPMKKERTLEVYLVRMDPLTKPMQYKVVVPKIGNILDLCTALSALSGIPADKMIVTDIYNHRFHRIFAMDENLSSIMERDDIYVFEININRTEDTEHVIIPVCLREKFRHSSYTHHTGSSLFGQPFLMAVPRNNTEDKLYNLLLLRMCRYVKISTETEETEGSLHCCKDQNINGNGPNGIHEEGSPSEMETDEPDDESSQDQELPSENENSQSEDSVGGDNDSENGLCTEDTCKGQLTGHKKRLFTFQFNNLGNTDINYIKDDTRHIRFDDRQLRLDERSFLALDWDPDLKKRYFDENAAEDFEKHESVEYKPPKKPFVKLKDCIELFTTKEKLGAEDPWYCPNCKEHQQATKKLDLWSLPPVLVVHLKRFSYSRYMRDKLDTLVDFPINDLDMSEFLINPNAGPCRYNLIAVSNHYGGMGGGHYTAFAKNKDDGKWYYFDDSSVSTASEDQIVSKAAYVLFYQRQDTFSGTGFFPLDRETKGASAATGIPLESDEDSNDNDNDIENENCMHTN
Outline: as §1

Measured: log2 ratio of Biotin-Ahx-Ub-VS probe labelling

Cc1nc(CN2CCCN(C(=O)CCl)CC2)no1.Cl
inactive: OTUD6B 0.121 | OTUD7B 0.0504 | PRPF8 0.0827 | PSMD7 0.166 | UCHL1 -0.971 | UCHL3 0.331 | UCHL5 -0.00418 | USP10 0.0299 | USP15 -0.0311
